This is part of a sample that, as a whole, favours compounds with a hit. Of some 79,000 tested, about 15% had one in any assay. Unmarked numbers belong to inactive results. Calls of active or inactive are those of the source. No stated cut-off is given here; in the data, active means growth inhibition above about 70%; inactive means the rest.
Experiments:
[1] = NCI Yeast Anticancer Drug Screen. Data for the rad50 strain (AID 155);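 further: 0% = growth of vehicle-only cultures of the same strain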; conditions: S. cerevisiae rad50 strain growth inhibition; at 50.0 µM; active compounds read high
Method in brief: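 Readout: growth inhibition relative to vehicle-treated cultures. Compound exposure was carried out in a genetically defined yeast strain deficient in DNA damage repair.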

[2] = NCI Yeast Anticancer Drug Screen. Data for the mec2-1 strain (AID 157); conditions: S. cerevisiae mec2-1 strain, at 50.0 µM, active compounds read high
Method in brief: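 Mutant yeast (mec2-1) grown with compound; growth inhibition relative to vehicle control reported.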

[3] = NCI Yeast Anticancer Drug Screen. Data for the sgs1 mgt1 strain (AID 161);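 further: 0% = growth of cultures given vehicle only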; conditions: S. cerevisiae sgs1 mgt1 strain, at 50.0 µM, active compounds read high
Method in brief: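 Growth of a repair-deficient yeast mutant was monitored after compound treatment and expressed as inhibition relative to vehicle-treated cultures.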

[4] = NCI Yeast Anticancer Drug Screen. Data for the cln2 rad14 strain (AID 165);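 further: 0% = growth equal to vehicle treated cultures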; conditions: S. cerevisiae cln2 rad14 strain, at 50.0 µM, active compounds read high
Method in brief: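 Readout is yeast growth inhibition versus vehicle-treated controls, using a strain with cln2 and rad14 alterations exposed to compound.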

[5] = NCI Yeast Anticancer Drug Screen. Data for the bub3 strain (AID 167); conditions: S. cerevisiae bub3 mutant strain, at 50.0 µM, active compounds read high
Method in brief: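 Readout: yeast growth inhibition, expressed relative to vehicle-only wells. The test organism is a mutant strain from a panel with lesions in DNA repair or checkpoint genes.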

[6] = NCI Yeast Anticancer Drug Screen. Data for the mlh1 rad18 strain (AID 175); conditions: S. cerevisiae mlh1 rad18 strain growth inhibition; at 50.0 µM; active compounds read high
Method in brief: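 Genetically defined yeast (DNA repair-deficient) exposed to compounds; growth inhibition determined relative to vehicle.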

CCOC(=O)C[Se]CC(=O)OCC
growth inhibition [1]: -8.65% | growth inhibition [2]: 11.2% | growth inhibition [3]: 11.2% | growth inhibition [4]: -14.2% | growth inhibition [5]: 43.8% | growth inhibition [6]: 28.3%

O=C(N/N=C/c1cc(Cl)cc(Cl)c1[O-])c1ccccc1O.O=C(N/N=C/c1cc(Cl)cc(Cl)c1[O-])c1ccccc1O.[Ni+2]
growth inhibition [1]: -8.75% | growth inhibition [2]: -15.8% | growth inhibition [3]: -14.8% | growth inhibition [4]: -41.2% | growth inhibition [5]: 6.9% | growth inhibition [6]: -17.1%

CN(C)CC#CCN(C)C
growth inhibition [1]: 28.1% | growth inhibition [2]: 5% | growth inhibition [3]: -1% | growth inhibition [4]: -10.8% | growth inhibition [5]: 0.45% | growth inhibition [6]: 7.2%

CC1CN1C1c2ccccc2CC1O (stereo unspecified)
growth inhibition [1]: 1.2% | growth inhibition [2]: -13.2% | growth inhibition [3]: -11.8% | growth inhibition [4]: -15.4% | growth inhibition [5]: -20.3% | growth inhibition [6]: -8.95%

CC1=C(C)C(=O)OC(C(C)(O)C2(O)CCC3(O)C4CC(Cl)C5(O)C(O)C=CC(=O)C5(C)C4CCC32C)C1 (stereo unspecified)
growth inhibition [1]: 7.8% | growth inhibition [2]: -37.3% | growth inhibition [3]: -18.7% | growth inhibition [4]: -3.2% | growth inhibition [5]: -15.9% | growth inhibition [6]: -52.2%

COc1ccc(NC(=O)COc2cccc(Cl)c2)cc1S(=O)(=O)F
growth inhibition [1]: 3.95% | growth inhibition [2]: 32.1% | growth inhibition [3]: 14.4% | growth inhibition [4]: -2.65% | growth inhibition [5]: 30.1% | growth inhibition [6]: 1.15%

COc1ccc2c(c1)C13CCCCC1C(C2)[N+](C)([O-])CC3 (stereo unspecified)
growth inhibition [1]: -6.8% | growth inhibition [2]: -19.1% | growth inhibition [3]: 6.35% | growth inhibition [4]: -38.1% | growth inhibition [5]: -10.9% | growth inhibition [6]: 4.95%

CCC1C(=O)OCC1Cc1cncn1C (stereo unspecified)
growth inhibition [1]: -11.3% | growth inhibition [2]: -8.4% | growth inhibition [3]: -17.9% | growth inhibition [4]: 0.55% | growth inhibition [5]: -9.95% | growth inhibition [6]: -17.9%

CC[C@@H]1C[C@H]2CC3c4[nH]c5ccc(O)cc5c4CCN(C2)C31
growth inhibition [1]: 3.4% | growth inhibition [2]: -24.4% | growth inhibition [3]: 23.6% | growth inhibition [4]: 5.35% | growth inhibition [5]: -1.45% | growth inhibition [6]: 5.6%

CCc1ccc([N+](=O)[O-])cc1
growth inhibition [1]: -9.25% | growth inhibition [2]: -12% | growth inhibition [3]: -19.7% | growth inhibition [4]: -29.4% | growth inhibition [5]: 1.35% | growth inhibition [6]: 10.5%

c1cc2c(cc1NC1=NCCO1)OCO2
growth inhibition [1]: -23.2% | growth inhibition [2]: -18.8% | growth inhibition [3]: -3.65% | growth inhibition [4]: 0.7% | growth inhibition [5]: -13.8% | growth inhibition [6]: -25.2%

O=C(O)C(CSC(c1ccccc1)(c1ccccc1)c1ccccc1)N1C(=O)c2ccccc2C1=O (stereo unspecified)
growth inhibition [1]: 98.8% (active) | growth inhibition [2]: 99.2% (active) | growth inhibition [3]: 99.3% (active) | growth inhibition [4]: 96.8% (active) | growth inhibition [5]: 98.8% (active) | growth inhibition [6]: 99% (active)

C/C(=N\NS(=O)(=O)c1ccc(C)cc1)C(CN(C)C)C(c1ccccc1)c1c(O)c2ccccc2oc1=O (stereo unspecified)
growth inhibition [1]: 59.9% | growth inhibition [2]: 42.2% | growth inhibition [3]: 65.2% | growth inhibition [4]: 52.9% | growth inhibition [5]: 54.7% | growth inhibition [6]: 51.9%

C[Si]1(C)CCCC2(C1)C(=O)NC(=O)NC2=O
growth inhibition [1]: -31.6% | growth inhibition [2]: -17.3% | growth inhibition [3]: -9% | growth inhibition [4]: -1.75% | growth inhibition [5]: -4.2% | growth inhibition [6]: -41.5%

C[Se]c1ncnc2c1c(C#N)cn2C1OC(CO)C(O)C1O (stereo unspecified)
growth inhibition [1]: 0.75% | growth inhibition [2]: 14.3% | growth inhibition [3]: -3.3% | growth inhibition [4]: -13.5% | growth inhibition [5]: 1.45% | growth inhibition [6]: 2.65%

Cc1ccc(C)c(NP(=O)(Nc2cc(C)ccc2C)N(CCCl)CCCl)c1
growth inhibition [1]: 30.2% | growth inhibition [2]: -4.4% | growth inhibition [3]: 30.2% | growth inhibition [4]: 8.1% | growth inhibition [5]: 9.8% | growth inhibition [6]: -8.55%

O=C(CN1C(=O)C2CCCCC2C1=O)N1CC1 (stereo unspecified)
growth inhibition [1]: -7.8% | growth inhibition [2]: 0.1% | growth inhibition [3]: -11.7% | growth inhibition [4]: 5.85% | growth inhibition [5]: -6.6% | growth inhibition [6]: -9.3%

N#CC1(c2ccccc2)CCN(C2(c3ccccc3)CCCCC2)CC1
growth inhibition [1]: -23.4% | growth inhibition [2]: -30.2% | growth inhibition [3]: -5.7% | growth inhibition [4]: 4.25% | growth inhibition [5]: -3.55% | growth inhibition [6]: -30.1%

C=C(C)[C@]12CC(C)C34OC(/C=C\C=C\CCCCCCCCC)(O[C@@H]1[C@@H]3[C@@H]1O[C@]1(CO)[C@@H](O)[C@]1(O)C(=O)C(C)=C[C@@H]41)O2 (stereo partly specified)
growth inhibition [1]: 74.4% (active) | growth inhibition [2]: 70% (active) | growth inhibition [3]: 84.9% (active) | growth inhibition [4]: 73% (active) | growth inhibition [5]: 73.1% (active) | growth inhibition [6]: 64.2%

C=CCC1(C(=C)C)C(=O)NC(=O)NC1=O
growth inhibition [1]: 6.05% | growth inhibition [2]: 6.05% | growth inhibition [3]: 1.4% | growth inhibition [4]: 2.75% | growth inhibition [5]: -13.8% | growth inhibition [6]: -11.3%

Cc1ccc(N[N+](=O)[O-])nc1
growth inhibition [1]: -7.25% | growth inhibition [2]: 8.55% | growth inhibition [3]: -1.15% | growth inhibition [4]: -10.2% | growth inhibition [5]: -3.15% | growth inhibition [6]: 14%

NS(=O)(=O)c1cccc([As](=O)(O)O)c1
growth inhibition [1]: -11.1% | growth inhibition [2]: 10.4% | growth inhibition [3]: -12.9% | growth inhibition [4]: -3.55% | growth inhibition [5]: -13.9% | growth inhibition [6]: -3.6%

O=C1NCC2C3CCC(O3)C12 (stereo unspecified)
growth inhibition [1]: -6.3% | growth inhibition [2]: -16.1% | growth inhibition [3]: 7.95% | growth inhibition [4]: -10.2% | growth inhibition [5]: -17.4% | growth inhibition [6]: -12.1%

CCOC12CC3C4=CCOC5CC(=O)N6c7ccccc7C1(CCN2C4)C6C53 (stereo unspecified)
growth inhibition [1]: 15.8% | growth inhibition [2]: -39.2% | growth inhibition [3]: -9.45% | growth inhibition [4]: 18.9% | growth inhibition [5]: 9.05% | growth inhibition [6]: -1.2%

c1ccc2c(C3N4CCCN3CC4)c[nH]c2c1 (stereo unspecified)
growth inhibition [1]: -0.2% | growth inhibition [2]: -15.7% | growth inhibition [3]: 8.7% | growth inhibition [4]: 9.3% | growth inhibition [5]: -4.2% | growth inhibition [6]: 6.05%

CCOC(=N)CC(O)C(Cl)(Cl)Cl (stereo unspecified)
growth inhibition [1]: -2.05% | growth inhibition [2]: 1.7% | growth inhibition [3]: -10.1% | growth inhibition [4]: -47.2% | growth inhibition [5]: 22% | growth inhibition [6]: -6.25%

N#CC1(c2ccccc2)CCNCC1
growth inhibition [1]: -2.2% | growth inhibition [2]: -33.5% | growth inhibition [3]: -3.15% | growth inhibition [4]: 1.05% | growth inhibition [5]: -0.5% | growth inhibition [6]: -17.8%

CC1=CC2OC3CC4OC(=O)/C=C/C=C/C(C(C)O)OCC/C(C)=C/C(=O)OCC2(CC1)C4(C)C31CO1 (stereo unspecified)
growth inhibition [1]: 92% (active) | growth inhibition [2]: 94.1% (active) | growth inhibition [3]: 93.3% (active) | growth inhibition [4]: 92.2% (active) | growth inhibition [5]: 92.6% (active) | growth inhibition [6]: 90.7% (active)

O=C1NC(=S)NC(=O)C1=Cc1ccncc1
growth inhibition [1]: -19% | growth inhibition [2]: -46.9% | growth inhibition [3]: -7.7% | growth inhibition [4]: 9.55% | growth inhibition [5]: -26.9% | growth inhibition [6]: -10.3%

C[P+]1(C)CCCCC1
growth inhibition [1]: 7.15% | growth inhibition [2]: 12.8% | growth inhibition [3]: 0.35% | growth inhibition [4]: -2.7% | growth inhibition [5]: -8.85% | growth inhibition [6]: -17.1%

CCC1(C(C)=O)CN2CCc3cc(OC)c(OC)cc3C2N2CCc3ccc(OC)c(OC)c3C21 (stereo unspecified)
growth inhibition [1]: 96.9% (active) | growth inhibition [2]: 97.8% (active) | growth inhibition [3]: 97.7% (active) | growth inhibition [4]: 96.7% (active) | growth inhibition [5]: 98.5% (active) | growth inhibition [6]: 98% (active)

O=[N+]([O-])c1ccc(CI)cc1
growth inhibition [1]: 5.65% | growth inhibition [2]: 34.2% | growth inhibition [3]: 36.6% | growth inhibition [4]: -3.55% | growth inhibition [5]: 13.4% | growth inhibition [6]: 23.3%

O=C(O)C(Cc1cnc[nH]1)N1C(=O)c2ccccc2C1=O (stereo unspecified)
growth inhibition [1]: -16.6% | growth inhibition [2]: -12.9% | growth inhibition [3]: -1% | growth inhibition [4]: -24.9% | growth inhibition [5]: -10% | growth inhibition [6]: -8.85%

NC(Cc1ccccc1)c1nn[nH]n1 (stereo unspecified)
growth inhibition [1]: -10.2% | growth inhibition [2]: -19.1% | growth inhibition [3]: -35.6% | growth inhibition [4]: -40.6% | growth inhibition [5]: -17.4% | growth inhibition [6]: -19.3%

O=CC1(c2ccccc2)CCN(Cc2ccccc2)CC1
growth inhibition [1]: 38.8% | growth inhibition [2]: -16.1% | growth inhibition [3]: 45.1% | growth inhibition [4]: 41.3% | growth inhibition [5]: 38.1% | growth inhibition [6]: 17.4%

O=C(O)/C=C/c1ccc(S(=O)(=O)F)cc1
growth inhibition [1]: 36.4% | growth inhibition [2]: -16% | growth inhibition [3]: 16.6% | growth inhibition [4]: 15.9% | growth inhibition [5]: 34% | growth inhibition [6]: 20.6%

Cc1cc(C(C)(C)C)ccc1O
growth inhibition [1]: 27.4% | growth inhibition [2]: -4.1% | growth inhibition [3]: 8.95% | growth inhibition [4]: 4.6% | growth inhibition [5]: 28.2% | growth inhibition [6]: 22%

OCCCN=Cc1ccccc1O.OCCCN=Cc1ccccc1O.[Cu]
growth inhibition [1]: 38% | growth inhibition [2]: -9.5% | growth inhibition [3]: 22.2% | growth inhibition [4]: -32.1% | growth inhibition [5]: 0.35% | growth inhibition [6]: 15.6%

COC(=O)c1ccccc1NC(C)=O
growth inhibition [1]: -13.8% | growth inhibition [2]: -9.25% | growth inhibition [3]: -8.95% | growth inhibition [4]: -38.4% | growth inhibition [5]: -8.5% | growth inhibition [6]: 2.15%

Cc1ccc(C(=O)C(C)N)cc1C (stereo unspecified)
growth inhibition [1]: -13.6% | growth inhibition [2]: -13% | growth inhibition [3]: -17.8% | growth inhibition [4]: 15.2% | growth inhibition [5]: 1.6% | growth inhibition [6]: 22.4%

c1ccc2c(c1)SCCC2NC1=NCCO1 (stereo unspecified)
growth inhibition [1]: -15.2% | growth inhibition [2]: -13.6% | growth inhibition [3]: -9% | growth inhibition [4]: 9.45% | growth inhibition [5]: 8.7% | growth inhibition [6]: -36.3%
